# Reference: PubChem BioAssay (NCATS)
# “And” between values parts separate entries of the source, which are not always exact repeats. Equal values may be shown once. Inconclusive results are not listed. Where a call stands in place of a potency, no number is given. The source made the active and inactive calls. Unless noted, calls come from the whole dose curve; as a rule, active = well fitted curve in the direction sought with a large enough effect; inconclusive = small, poorly fitted or top-dose-only effect, or another doubt; inactive = no such curve, though single readings can be large; an effect the other way counts as inactive or inconclusive.
# Columns and labels:
# [1] = molecular target: Voltage-gated inwardly rectifying potassium channel KCNH2 (Homo sapiens) (UniProt Q12809); experiment: qHTS Assay for Small Molecule Inhibitors of the Human hERG Channel Activity (AID 588834);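 note: lower thallium flux fluorescence means stronger hERG block; nearly all actives have a fitted effect of over 50% in size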; note: potency is the fitted concentration of half-maximal effect
# Outline: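 U2OS cells transduced with hERG via BacMam (MOI ~100), plated 2000/well, loaded with FluxOR thallium dye, compound ~10 min, then stimulation buffer; fluorescence decrease read kinetically; AC50 from Hill fits.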
# [2] = Cell Viability - NIH 3T3 (AID 541); details: NIH 3T3 cell viability, qHTS; activity change, negative = cytotoxicity: at 92.2 µM (top of the series);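 note: cells exposed to compound for 40 hours; nearly all actives have a fitted effect of over 25% in size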
# Outline: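 AC50 values reflect concentration-dependent loss of intracellular ATP in NIH 3T3 cells after 40 hr treatment in complete culture medium, quantified by luciferase-based luminescence.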
# [3] = Cell Viability - H-4-II-E (AID 543);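 note: cells exposed to compound for 40 hours; nearly all actives have a fitted effect of over 35% in size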
# Outline: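 Here, cytotoxicity is measured in the rat hepatoma line H-4-II-E as loss of intracellular ATP after 40 hr compound treatment, detected by luciferase luminescence.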
# [4] = Cellular Toxicity (caspase-3) HepG2 (AID 654);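 note: cells exposed to compound for 16 hours before reading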
# Outline: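 qHTS, HepG2, 1500 cells/well, complete medium; cpd 16 h 37 °C; Caspase-Glo 3/7, 20 min RT; lum. Norm: DMSO vs 100 uM tamoxifen; AC50 Hill fit.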
# [5] = Cellular Toxicity (caspase-3) Hek293 (AID 664);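 note: cells exposed to compound for 16 h at 37 °C before readout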
# Outline: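 Activation of caspase-3/7 is measured as increased luminescence from cleaved peptide-aminoluciferin substrate in HEK293 cells treated 16 hours at 37 °C. AC50 values come from Hill-equation fits of concentration-response data.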
# [6] = Cellular Toxicity (caspase-3) NIH 3T3 (AID 666);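 note: caspase signal read after 16 h compound exposure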
# Outline: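 Concentration-response qHTS in NIH 3T3 mouse fibroblasts scores caspase-3/7 activation as rising luminescence after 16 hr compound exposure. Signals are scaled between DMSO-only and 100 uM tamoxifen.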
# [7] = MultiTox-Fluor Cytotoxicity Assay - LYMP1-002 - Live Cells (AID 955);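 note: cells exposed to compound for 16 hours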
# Outline: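 Cytotoxicity in the human lymphoblastoid line LYMP1-002 is measured as loss of live-cell protease activity after 16 h treatment in complete culture medium. AC50 is derived from Hill-equation fits of qHTS concentration-response data.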
# [8] = MultiTox-Fluor Cytotoxicity Assay - LYMP1-003 - Live Cells (AID 962);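 note: cells exposed to compound for 16 hours at 37 °C; cytotoxic hits lower the live-cell protease signal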
# Outline: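 Cells plated at 2500 per well and incubated 5 hr; compounds added and incubated 16 hr at 37 C; MultiTox-Fluor reagent added for 60 min at room temperature; fluorescence of liberated AFC measured at 405/510 nm.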
# [9] = Cell Viability - LYMP1-003 - Assay at 40 hr (AID 964); note: nearly all actives have a fitted effect of over 60% in size
# Outline: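 This qHTS cytotoxicity screen treats human lymphoblastoid cells (LYMP1-003) with compounds for 40 hr and quantifies cellular ATP via luciferase luminescence.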
# [10] = Cell Viability - LYMP2-004 (AID 966); note: nearly all actives have a fitted effect of over 65% in size
# Outline: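 Acute toxicity is scored as a concentration-dependent drop in intracellular ATP, quantified by luciferase luminescence, in human lymphoblastoid cells exposed to compound for 24 hr. AC50 derives from Hill-equation modelling.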
# [11] = Cell Viability - LYMP2-017 (AID 972);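 note: cells exposed to compound for 24 hours at 37 °C; nearly all actives have a fitted effect of over 55% in size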
# Outline: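 Steps: plate 2500 lymphoblastoid cells per well; incubate 5 hr at 37 C; add compound across a concentration series and incubate 24 hr at 37 C; add CellTiter-Glo and read luminescence after 30 min at room temperature; fit Hill curves for AC50.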
# [12] = Cell Viability - LYMP2-019 (AID 973); note: nearly all actives have a fitted effect of over 55% in size
# Outline: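 Cells plated at 2500/well and allowed 5 hr at 37 C before compound addition. After 24 hr incubation, CellTiter-Glo reagent was added, plates sat 30 min at room temperature, and luminescence was recorded.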
# [13] = Cell Viability - LYMP2-002 (AID 977)
# Outline: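 Luminescent ATP readout (CellTiter-Glo, 30 min room temperature) after 24 h compound exposure at 37 C of a human lymphoblastoid line, 2500 cells/well. AC50 values derived by standard Hill fitting of qHTS concentration-response data.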
# [14] = Cell Viability - LYMP2-007 (AID 979);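 note: cells exposed to compound for 24 h before reading; nearly all actives have a fitted effect of over 60% in size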
# Outline: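 Acute toxicity is scored as a concentration-dependent fall in intracellular ATP in human lymphoblastoid cells treated 24 hr at 37 C, measured by luciferase luminescence; Hill-equation modelling yields AC50.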
# [15] = Cell Viability - LYMP2-014 (AID 983); note: nearly all actives have a fitted effect of over 50% in size
# Outline: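 Decrease in intracellular ATP after 24 hr treatment at 37 C, measured by luciferase luminescence, indicated cytotoxicity. Concentration-response data were fitted with the standard Hill equation to give AC50.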
# [16] = Cell Viability - LYMP2-022 (AID 987); note: nearly all actives have a fitted effect of over 55% in size
# Outline: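 Acute toxicity in a human lymphoblastoid line is scored as decreased intracellular ATP after 24 hr compound treatment at 37 C. ATP is measured by CellTiter-Glo luminescence; curves are fitted with the Hill equation to give AC50.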
# [17] = qHTS assay for small molecule agonists of retinoid X receptor alpha signaling (AID 588544); details: HEK293T RXRa-UAS-bla, beta-lactamase reporter, 18 h; 530 nm emission
# [18] = molecular target: Retinoic acid receptor RXR-alpha (Homo sapiens) (UniProt P19793); experiment: qHTS assay for small molecule antagonists of retinoid X receptor alpha signaling (AID 588546; active = well fitted inhibition curve with a large enough effect in the signal ratio, with a control signal flat, not every such curve was filed as active; the % refers to the signal ratio;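 note: cells stimulated with 9-cis-retinoic acid as agonist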); details: HEK293T RXRa-UAS-bla, beta-lactamase ratio, antagonist mode
# Outline: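 Beta-lactamase reporter inhibition, read as CCF4 fluorescence ratio (ex 405, em 460/530 nm) after 2 h at RT. HEK293T UAS-bla cells, 2500/well, were stimulated with 9-cis-RA at 500 or 100 nM final alongside test compound for 18 h at 37 C.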
# [19] = qHTS assay for small molecule disruptors of the mitochondrial membrane potential - 1 hr assay (AID 651754; calls by dose curve; note: nearly all actives have a fitted effect of over 35% in size)
# Outline: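 Steps: seed HepG2 cells and let attach overnight; pin-transfer compound or vehicle; incubate 1 hr at 37C; add Mito-MPS dye for 30 min; read two-channel fluorescence for monomer and aggregate forms.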
# [20] = qHTS assay for small molecule agonists of the antioxidant response element (ARE) signaling pathway measured by Nrf2-dependant transcriptional activity (AID 720636; active = well fitted curve in the direction sought with a large enough effect in the repeat runs; an effect the other way counts as inactive or inconclusive;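 note: HepG2 cells with an ARE-driven luciferase reporter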)
# Outline: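 In HepG2 cells engineered with an Nrf2-responsive luciferase gene, ARE induction was quantified as luminescence after 16 hr compound treatment at 37 C.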
# Retinoic acid receptor RXR-alpha (Homo sapiens), sequence (P19793 whole entry, looked up): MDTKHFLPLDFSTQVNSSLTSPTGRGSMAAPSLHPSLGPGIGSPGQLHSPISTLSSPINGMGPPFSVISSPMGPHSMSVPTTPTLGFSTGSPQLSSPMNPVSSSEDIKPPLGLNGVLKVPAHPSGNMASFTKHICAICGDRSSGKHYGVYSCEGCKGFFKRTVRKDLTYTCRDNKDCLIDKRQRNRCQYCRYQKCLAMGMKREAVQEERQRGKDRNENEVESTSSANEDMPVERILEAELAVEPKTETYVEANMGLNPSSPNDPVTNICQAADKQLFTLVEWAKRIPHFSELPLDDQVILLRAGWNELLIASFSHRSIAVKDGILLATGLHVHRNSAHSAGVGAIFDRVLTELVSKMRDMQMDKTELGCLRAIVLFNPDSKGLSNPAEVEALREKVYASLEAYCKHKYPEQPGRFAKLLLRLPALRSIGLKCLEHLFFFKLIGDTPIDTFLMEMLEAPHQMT
# Voltage-gated inwardly rectifying potassium channel KCNH2 (Homo sapiens), sequence (Q12809 whole entry, looked up): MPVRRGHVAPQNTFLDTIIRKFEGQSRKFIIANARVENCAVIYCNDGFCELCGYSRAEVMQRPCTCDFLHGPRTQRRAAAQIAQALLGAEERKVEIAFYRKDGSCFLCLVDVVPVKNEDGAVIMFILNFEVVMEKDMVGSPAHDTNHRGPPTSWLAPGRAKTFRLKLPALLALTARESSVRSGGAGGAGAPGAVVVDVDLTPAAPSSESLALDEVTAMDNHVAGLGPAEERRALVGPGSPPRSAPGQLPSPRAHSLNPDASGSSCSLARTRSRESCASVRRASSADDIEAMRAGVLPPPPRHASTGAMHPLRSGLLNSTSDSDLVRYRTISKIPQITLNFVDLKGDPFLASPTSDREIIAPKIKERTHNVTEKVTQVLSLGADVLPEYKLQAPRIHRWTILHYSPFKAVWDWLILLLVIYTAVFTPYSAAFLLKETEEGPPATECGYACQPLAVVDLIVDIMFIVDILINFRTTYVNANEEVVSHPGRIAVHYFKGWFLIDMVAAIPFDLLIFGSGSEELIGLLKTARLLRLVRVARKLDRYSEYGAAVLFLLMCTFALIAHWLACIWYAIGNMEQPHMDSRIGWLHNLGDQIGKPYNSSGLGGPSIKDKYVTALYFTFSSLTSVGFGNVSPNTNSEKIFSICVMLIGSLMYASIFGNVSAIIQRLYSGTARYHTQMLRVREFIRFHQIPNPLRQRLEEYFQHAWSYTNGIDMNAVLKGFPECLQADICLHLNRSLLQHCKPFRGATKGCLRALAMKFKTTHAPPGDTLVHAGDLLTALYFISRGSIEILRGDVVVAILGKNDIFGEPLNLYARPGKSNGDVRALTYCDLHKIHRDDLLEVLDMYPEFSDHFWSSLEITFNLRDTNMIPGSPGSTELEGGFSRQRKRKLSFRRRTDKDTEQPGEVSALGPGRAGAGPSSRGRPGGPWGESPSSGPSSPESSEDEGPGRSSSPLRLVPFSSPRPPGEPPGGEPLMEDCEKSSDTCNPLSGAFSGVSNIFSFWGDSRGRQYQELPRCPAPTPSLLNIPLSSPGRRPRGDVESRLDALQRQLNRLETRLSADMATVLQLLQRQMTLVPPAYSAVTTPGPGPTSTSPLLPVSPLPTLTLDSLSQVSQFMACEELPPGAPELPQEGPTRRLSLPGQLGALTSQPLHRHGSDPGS
Compound,Potency [1],"activity change, negative = cytotoxicity [2]",Potency [3],outcome [4],outcome [5],outcome [6],outcome [7],Potency [8],Potency [9],Potency [10],Potency [11],Potency [12],Potency [13],Potency [14],Potency [15],Potency [16],max response [17],max response [18],Potency [19],outcome [20]
CN1C[C@H](C(=O)N[C@]2(C)O[C@@]3(O)C4CCCN4C(=O)[C@H](Cc4ccccc4)N3C2=O)C[C@@H]2c3cccc4[nH]cc(c34)C[C@H]21 (some centres not stated),11.2 µM (active),,,,,,,,,,,,,,,,,,,
c1ccc(-c2ccccc2)cc1,44.7 µM (active),-5.05% (inactive),inactive,inactive,inactive,inactive,inactive,inactive,inactive,inactive,inactive,inactive,inactive,inactive,inactive,inactive,-1.55% and -17%,-4.53% (inactive) and 7.05% (inactive),inactive,inactive
CCN(CC)c1ccccc1,inactive,4.17% (inactive),inactive,inactive,inactive,inactive,inactive,inactive,inactive,inactive,inactive,inactive,inactive,inactive,inactive,inactive,-1.24%,4.5% (inactive),inactive,inactive
S=C(S)N1CCCC1,3.55 µM (active),,,,,,,,,,,,,,,,,,,
C[C@]12CC[C@H]3[C@@H](CCC4=CC(=O)CC[C@@]43C)[C@@H]1CC[C@@H]2O,,-90.5% (active),,inactive,inactive,inactive,inactive,inactive,inactive,inactive,inactive,inactive,inactive,inactive,inactive,inactive,3.81%,,inactive,inactive
COC1=CC(=O)O[C@@H](/C=C/c2ccc3c(c2)OCO3)C1,inactive,,,inactive,inactive,,inactive,inactive,inactive,inactive,inactive,inactive,inactive,inactive,inactive,inactive,,-29.4% (inactive),inactive,inactive
Cc1ccccc1N,inactive,-25.3% (inactive) and -5.05% (inactive),inactive,inactive,inactive,inactive,inactive,inactive,inactive,inactive,inactive,inactive,inactive,inactive,inactive,inactive,1.21% and 0.728%,13.9% (inactive),inactive,inactive
O=NN(c1ccccc1)c1ccccc1,inactive,-6.8% (inactive),inactive,inactive,inactive,inactive,inactive,inactive,inactive,inactive,inactive,inactive,inactive,inactive,inactive,inactive,-13.1% and -6.23%,-2.47% (inactive) and 4.6% (inactive),inactive,inactive
Oc1ccc(Cl)cc1Cl,inactive,-8.01% (inactive),inactive,inactive,inactive,inactive,inactive,inactive,inactive,inactive,inactive,inactive,inactive,inactive,inactive,inactive,1.97%,-2.36% (inactive) and -1.51% (inactive),inactive,inactive
Clc1cccc(C(Cl)(Cl)Cl)n1,inactive,-0.893% (inactive),inactive,inactive,inactive,inactive,inactive,inactive,inactive,inactive,inactive,inactive,inactive,inactive,inactive,inactive,-9.56% and 6.27%,0.436% (inactive) and 2.35% (inactive),inactive,inactive
Cc1ccc2ccccc2c1,inactive,-11.3% (inactive),inactive,inactive,inactive,inactive,inactive,inactive,inactive,inactive,inactive,inactive,inactive,inactive,inactive,inactive,-14.7%,-9.3% (inactive),inactive,inactive
CC(C)(C)OOC(C)(C)C,inactive,-23.7% (inactive),inactive,inactive,inactive,inactive,inactive,inactive,inactive,inactive,inactive,inactive,inactive,inactive,inactive,inactive,-0.936%,11.6% (inactive),inactive,inactive
O=C(Cl)/C=C/C(=O)Cl,inactive,9.76% (inactive),inactive,inactive,inactive,inactive,inactive,inactive,inactive,inactive,inactive,inactive,inactive,inactive,inactive,inactive,-9%,-3.28% (inactive),inactive,inactive
C=CCOC(C)=O,inactive,-5.94% (inactive),inactive,inactive,inactive,inactive,inactive,inactive,inactive,inactive,inactive,inactive,inactive,inactive,inactive,inactive,-7.26%,2.59% (inactive),inactive,inactive
CCCSC(=O)Cl,inactive,-26.8% (inactive),inactive,inactive,inactive,inactive,inactive,inactive,inactive,,inactive,inactive,inactive,inactive,inactive,inactive,-2.47%,25.6% (inactive),inactive,inactive
[O-][Br+2]([O-])O,inactive,0.18% (inactive) and -3.06% (inactive),inactive,inactive,inactive,inactive,,,inactive,inactive,inactive,inactive,inactive,inactive,inactive,inactive,8.99% and 2.4%,9.17% (inactive) and 7.78% (inactive),inactive,inactive
CC(Cl)Cl,inactive,-15.4% (inactive),inactive,inactive,inactive,inactive,inactive,inactive,inactive,inactive,inactive,inactive,inactive,inactive,inactive,inactive,-6.24%,21.2% (inactive),inactive,inactive
Nc1ccccc1Cl,inactive,-1.33% (inactive),inactive,inactive,inactive,inactive,inactive,inactive,inactive,inactive,inactive,inactive,inactive,inactive,inactive,inactive,-4.32%,23.6% (inactive),inactive,inactive
CN=C=S,inactive,7.36% (inactive),inactive,inactive,inactive,inactive,inactive,inactive,inactive,inactive,inactive,inactive,inactive,inactive,inactive,inactive,-13.3% and 3.16%,0.0175% (inactive) and -8.56% (inactive),inactive,inactive
C=CCOC(=O)c1ccccc1N,inactive,-10.8% (inactive),inactive,inactive,inactive,inactive,inactive,inactive,inactive,inactive,inactive,inactive,inactive,inactive,inactive,inactive,1.54%,2.96% (inactive),inactive,inactive
ClCBr,inactive,-20.5% (inactive),inactive,inactive,inactive,inactive,inactive,inactive,inactive,inactive,inactive,,inactive,,,inactive,-17.3%,-1.21% (inactive),inactive,inactive
Brc1ccccc1,inactive,-8.92% (inactive),inactive,inactive,inactive,inactive,inactive,inactive,inactive,inactive,inactive,inactive,inactive,inactive,inactive,inactive,-12.9% and -10.7%,-1.11% (inactive) and -6.34% (inactive),inactive,inactive
S=C=Nc1cccc2ccccc12,inactive,1.16% (inactive),inactive,inactive,inactive,inactive,inactive,inactive,inactive,inactive,inactive,inactive,inactive,inactive,inactive,inactive,6.51%,3.59% (inactive),,inactive
O=C(Cl)C(Cl)(Cl)Cl,inactive,1.81% (inactive),inactive,inactive,inactive,inactive,inactive,inactive,inactive,inactive,inactive,inactive,inactive,inactive,inactive,inactive,2.41%,2.98% (inactive),inactive,inactive
C=C(Cl)Cl,inactive,0.633% (inactive),inactive,inactive,inactive,inactive,inactive,inactive,inactive,inactive,inactive,inactive,inactive,inactive,inactive,inactive,-17.1%,-1.27% (inactive),inactive,inactive
Clc1ccc2ccccc2c1,inactive,7.96% (inactive),inactive,inactive,inactive,inactive,inactive,inactive,inactive,inactive,inactive,inactive,inactive,inactive,inactive,inactive,-15.7%,,inactive,inactive
C=CC(=C)C,inactive,-9.16% (inactive),inactive,inactive,inactive,inactive,inactive,inactive,inactive,inactive,inactive,inactive,inactive,inactive,inactive,inactive,8.28%,-0.537% (inactive),inactive,inactive
